Legend:
Assay in all cases: log2 ratio of Biotin-Ahx-Ub-VS probe labelling (fragment/DMSO); higher = less target engagement (more negative = stronger competition), active = hit call of the paper (q ≤ 0.05, log2 ratio ≤ -1)
Details in all cases: compound concentration: 200 uM; treatment time: 3 h
USP34 = USP34 (UniProt Q70CQ2)
Summary of the method: (§1)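 The table lists average log2 ratios of fragment over vehicle, from an unpaired t-test on global-median-normalised Spectronaut label-free quantities. Proteins with ≥2 unique peptides were used. Samples were HEK293T lysate (495 µg) treated in triplicate with fragment at 200 µM or vehicle for 3 h, then with Biotin-Ahx-Ub-VS (0.5 µM final) for 1 h, with labelled DUBs NeutrAvidin-enriched and run by diaPASEF LC-MS/MS.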

USP36 = target: T1, USP36 (UniProt Q9P275)
T1 sequence (whole entry): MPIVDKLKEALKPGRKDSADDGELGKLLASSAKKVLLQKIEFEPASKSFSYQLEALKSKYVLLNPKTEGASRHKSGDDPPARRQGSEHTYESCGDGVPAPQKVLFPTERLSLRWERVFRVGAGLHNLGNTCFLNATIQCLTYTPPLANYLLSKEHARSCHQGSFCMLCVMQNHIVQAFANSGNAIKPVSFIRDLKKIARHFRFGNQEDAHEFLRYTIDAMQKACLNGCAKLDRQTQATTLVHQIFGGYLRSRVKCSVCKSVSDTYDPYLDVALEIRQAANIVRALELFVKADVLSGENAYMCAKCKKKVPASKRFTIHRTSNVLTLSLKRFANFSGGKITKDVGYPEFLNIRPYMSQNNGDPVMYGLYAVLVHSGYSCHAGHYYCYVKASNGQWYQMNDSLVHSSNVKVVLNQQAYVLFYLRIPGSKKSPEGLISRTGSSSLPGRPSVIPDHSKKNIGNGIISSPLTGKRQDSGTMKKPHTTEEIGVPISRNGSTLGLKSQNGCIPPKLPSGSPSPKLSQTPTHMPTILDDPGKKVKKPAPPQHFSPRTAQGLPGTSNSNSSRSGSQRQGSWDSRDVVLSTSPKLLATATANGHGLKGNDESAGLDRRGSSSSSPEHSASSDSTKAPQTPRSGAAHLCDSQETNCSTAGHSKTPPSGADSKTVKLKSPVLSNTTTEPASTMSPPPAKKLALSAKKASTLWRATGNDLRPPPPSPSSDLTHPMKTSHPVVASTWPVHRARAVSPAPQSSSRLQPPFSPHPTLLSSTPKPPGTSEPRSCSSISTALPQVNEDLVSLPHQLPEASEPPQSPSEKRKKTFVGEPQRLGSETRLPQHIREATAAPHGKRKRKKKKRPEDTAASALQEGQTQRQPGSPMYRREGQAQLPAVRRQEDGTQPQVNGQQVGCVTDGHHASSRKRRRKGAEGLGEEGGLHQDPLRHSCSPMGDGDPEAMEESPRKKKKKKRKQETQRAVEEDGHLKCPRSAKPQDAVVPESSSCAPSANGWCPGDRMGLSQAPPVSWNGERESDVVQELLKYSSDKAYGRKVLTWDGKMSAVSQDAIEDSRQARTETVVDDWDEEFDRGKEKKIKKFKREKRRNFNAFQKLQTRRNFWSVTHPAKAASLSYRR
Summary of the method: as §1

USP38 = target: T2, USP38 (UniProt Q8NB14)
T2 sequence (whole entry): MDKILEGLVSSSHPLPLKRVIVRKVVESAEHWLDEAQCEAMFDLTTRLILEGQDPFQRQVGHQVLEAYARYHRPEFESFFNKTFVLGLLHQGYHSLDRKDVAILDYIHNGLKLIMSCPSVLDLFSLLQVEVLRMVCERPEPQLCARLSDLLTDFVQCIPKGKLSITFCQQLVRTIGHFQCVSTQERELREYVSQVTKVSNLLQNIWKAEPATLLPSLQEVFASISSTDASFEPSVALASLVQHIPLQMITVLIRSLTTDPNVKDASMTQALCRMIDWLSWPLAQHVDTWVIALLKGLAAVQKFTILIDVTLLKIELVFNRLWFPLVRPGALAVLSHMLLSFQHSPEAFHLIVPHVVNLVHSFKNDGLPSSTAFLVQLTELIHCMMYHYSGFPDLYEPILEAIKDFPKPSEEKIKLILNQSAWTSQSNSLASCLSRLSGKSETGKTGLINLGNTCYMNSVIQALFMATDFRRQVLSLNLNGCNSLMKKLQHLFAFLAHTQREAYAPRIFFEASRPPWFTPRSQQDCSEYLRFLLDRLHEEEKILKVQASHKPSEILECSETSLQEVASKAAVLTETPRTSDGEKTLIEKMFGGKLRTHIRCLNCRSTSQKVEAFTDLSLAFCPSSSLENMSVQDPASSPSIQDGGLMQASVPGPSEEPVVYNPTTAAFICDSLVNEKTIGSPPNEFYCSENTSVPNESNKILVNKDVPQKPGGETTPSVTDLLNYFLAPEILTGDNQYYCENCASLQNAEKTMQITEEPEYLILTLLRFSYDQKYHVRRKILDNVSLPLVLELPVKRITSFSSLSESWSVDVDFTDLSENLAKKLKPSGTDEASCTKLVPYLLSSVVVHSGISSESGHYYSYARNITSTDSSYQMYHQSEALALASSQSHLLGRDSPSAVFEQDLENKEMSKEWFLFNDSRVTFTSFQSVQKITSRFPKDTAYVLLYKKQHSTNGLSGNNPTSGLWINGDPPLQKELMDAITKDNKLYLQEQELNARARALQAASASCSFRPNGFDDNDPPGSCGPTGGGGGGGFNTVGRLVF
Summary of the method: as §1

USP39 = target: T3, USP39 (UniProt Q53GS9)
T3 sequence (whole entry): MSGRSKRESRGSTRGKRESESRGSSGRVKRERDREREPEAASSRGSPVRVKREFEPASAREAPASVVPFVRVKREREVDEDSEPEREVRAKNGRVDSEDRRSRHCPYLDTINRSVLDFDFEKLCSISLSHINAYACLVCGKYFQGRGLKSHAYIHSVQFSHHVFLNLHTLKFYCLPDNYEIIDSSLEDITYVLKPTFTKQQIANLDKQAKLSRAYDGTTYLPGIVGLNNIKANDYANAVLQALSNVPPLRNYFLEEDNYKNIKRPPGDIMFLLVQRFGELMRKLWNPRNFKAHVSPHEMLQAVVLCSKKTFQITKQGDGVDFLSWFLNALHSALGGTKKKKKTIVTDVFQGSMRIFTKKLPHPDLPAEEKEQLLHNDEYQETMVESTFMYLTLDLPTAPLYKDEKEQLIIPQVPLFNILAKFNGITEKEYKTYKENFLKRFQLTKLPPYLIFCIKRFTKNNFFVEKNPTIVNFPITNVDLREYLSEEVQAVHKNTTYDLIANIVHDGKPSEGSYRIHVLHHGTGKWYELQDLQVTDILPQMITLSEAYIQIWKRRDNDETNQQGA
Summary of the method: as §1

USP4 = target: T4, USP4 (UniProt Q13107)
T4 sequence (whole entry): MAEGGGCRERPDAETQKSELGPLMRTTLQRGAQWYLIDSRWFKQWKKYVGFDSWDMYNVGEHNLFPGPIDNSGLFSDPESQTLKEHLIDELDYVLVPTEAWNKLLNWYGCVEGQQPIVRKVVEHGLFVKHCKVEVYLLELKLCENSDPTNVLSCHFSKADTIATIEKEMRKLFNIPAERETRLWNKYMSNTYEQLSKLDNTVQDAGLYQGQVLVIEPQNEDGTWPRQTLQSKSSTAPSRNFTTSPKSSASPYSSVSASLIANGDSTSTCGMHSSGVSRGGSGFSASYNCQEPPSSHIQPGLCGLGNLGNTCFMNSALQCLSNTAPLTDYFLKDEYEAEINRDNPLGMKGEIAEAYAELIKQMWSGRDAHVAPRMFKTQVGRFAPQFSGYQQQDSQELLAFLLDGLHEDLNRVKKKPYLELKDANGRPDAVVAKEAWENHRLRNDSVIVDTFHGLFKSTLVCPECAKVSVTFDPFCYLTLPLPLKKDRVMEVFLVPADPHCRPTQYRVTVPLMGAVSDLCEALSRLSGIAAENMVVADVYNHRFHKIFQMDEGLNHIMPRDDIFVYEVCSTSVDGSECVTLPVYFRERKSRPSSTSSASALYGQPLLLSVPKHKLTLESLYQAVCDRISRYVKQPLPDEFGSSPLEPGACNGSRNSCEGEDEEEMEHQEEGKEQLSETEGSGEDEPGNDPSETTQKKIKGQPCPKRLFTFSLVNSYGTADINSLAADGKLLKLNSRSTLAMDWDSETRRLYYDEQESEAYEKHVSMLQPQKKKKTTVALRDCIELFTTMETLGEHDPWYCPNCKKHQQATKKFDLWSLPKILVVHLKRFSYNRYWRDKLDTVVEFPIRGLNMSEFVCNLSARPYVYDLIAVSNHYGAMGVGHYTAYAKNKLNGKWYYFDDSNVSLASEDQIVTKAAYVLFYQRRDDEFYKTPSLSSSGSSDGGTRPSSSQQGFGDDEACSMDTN
Summary of the method: as §1

Measured: log2 ratio of Biotin-Ahx-Ub-VS probe labelling

Sequence of USP34 (Q70CQ2 whole entry, the tested form may be a part): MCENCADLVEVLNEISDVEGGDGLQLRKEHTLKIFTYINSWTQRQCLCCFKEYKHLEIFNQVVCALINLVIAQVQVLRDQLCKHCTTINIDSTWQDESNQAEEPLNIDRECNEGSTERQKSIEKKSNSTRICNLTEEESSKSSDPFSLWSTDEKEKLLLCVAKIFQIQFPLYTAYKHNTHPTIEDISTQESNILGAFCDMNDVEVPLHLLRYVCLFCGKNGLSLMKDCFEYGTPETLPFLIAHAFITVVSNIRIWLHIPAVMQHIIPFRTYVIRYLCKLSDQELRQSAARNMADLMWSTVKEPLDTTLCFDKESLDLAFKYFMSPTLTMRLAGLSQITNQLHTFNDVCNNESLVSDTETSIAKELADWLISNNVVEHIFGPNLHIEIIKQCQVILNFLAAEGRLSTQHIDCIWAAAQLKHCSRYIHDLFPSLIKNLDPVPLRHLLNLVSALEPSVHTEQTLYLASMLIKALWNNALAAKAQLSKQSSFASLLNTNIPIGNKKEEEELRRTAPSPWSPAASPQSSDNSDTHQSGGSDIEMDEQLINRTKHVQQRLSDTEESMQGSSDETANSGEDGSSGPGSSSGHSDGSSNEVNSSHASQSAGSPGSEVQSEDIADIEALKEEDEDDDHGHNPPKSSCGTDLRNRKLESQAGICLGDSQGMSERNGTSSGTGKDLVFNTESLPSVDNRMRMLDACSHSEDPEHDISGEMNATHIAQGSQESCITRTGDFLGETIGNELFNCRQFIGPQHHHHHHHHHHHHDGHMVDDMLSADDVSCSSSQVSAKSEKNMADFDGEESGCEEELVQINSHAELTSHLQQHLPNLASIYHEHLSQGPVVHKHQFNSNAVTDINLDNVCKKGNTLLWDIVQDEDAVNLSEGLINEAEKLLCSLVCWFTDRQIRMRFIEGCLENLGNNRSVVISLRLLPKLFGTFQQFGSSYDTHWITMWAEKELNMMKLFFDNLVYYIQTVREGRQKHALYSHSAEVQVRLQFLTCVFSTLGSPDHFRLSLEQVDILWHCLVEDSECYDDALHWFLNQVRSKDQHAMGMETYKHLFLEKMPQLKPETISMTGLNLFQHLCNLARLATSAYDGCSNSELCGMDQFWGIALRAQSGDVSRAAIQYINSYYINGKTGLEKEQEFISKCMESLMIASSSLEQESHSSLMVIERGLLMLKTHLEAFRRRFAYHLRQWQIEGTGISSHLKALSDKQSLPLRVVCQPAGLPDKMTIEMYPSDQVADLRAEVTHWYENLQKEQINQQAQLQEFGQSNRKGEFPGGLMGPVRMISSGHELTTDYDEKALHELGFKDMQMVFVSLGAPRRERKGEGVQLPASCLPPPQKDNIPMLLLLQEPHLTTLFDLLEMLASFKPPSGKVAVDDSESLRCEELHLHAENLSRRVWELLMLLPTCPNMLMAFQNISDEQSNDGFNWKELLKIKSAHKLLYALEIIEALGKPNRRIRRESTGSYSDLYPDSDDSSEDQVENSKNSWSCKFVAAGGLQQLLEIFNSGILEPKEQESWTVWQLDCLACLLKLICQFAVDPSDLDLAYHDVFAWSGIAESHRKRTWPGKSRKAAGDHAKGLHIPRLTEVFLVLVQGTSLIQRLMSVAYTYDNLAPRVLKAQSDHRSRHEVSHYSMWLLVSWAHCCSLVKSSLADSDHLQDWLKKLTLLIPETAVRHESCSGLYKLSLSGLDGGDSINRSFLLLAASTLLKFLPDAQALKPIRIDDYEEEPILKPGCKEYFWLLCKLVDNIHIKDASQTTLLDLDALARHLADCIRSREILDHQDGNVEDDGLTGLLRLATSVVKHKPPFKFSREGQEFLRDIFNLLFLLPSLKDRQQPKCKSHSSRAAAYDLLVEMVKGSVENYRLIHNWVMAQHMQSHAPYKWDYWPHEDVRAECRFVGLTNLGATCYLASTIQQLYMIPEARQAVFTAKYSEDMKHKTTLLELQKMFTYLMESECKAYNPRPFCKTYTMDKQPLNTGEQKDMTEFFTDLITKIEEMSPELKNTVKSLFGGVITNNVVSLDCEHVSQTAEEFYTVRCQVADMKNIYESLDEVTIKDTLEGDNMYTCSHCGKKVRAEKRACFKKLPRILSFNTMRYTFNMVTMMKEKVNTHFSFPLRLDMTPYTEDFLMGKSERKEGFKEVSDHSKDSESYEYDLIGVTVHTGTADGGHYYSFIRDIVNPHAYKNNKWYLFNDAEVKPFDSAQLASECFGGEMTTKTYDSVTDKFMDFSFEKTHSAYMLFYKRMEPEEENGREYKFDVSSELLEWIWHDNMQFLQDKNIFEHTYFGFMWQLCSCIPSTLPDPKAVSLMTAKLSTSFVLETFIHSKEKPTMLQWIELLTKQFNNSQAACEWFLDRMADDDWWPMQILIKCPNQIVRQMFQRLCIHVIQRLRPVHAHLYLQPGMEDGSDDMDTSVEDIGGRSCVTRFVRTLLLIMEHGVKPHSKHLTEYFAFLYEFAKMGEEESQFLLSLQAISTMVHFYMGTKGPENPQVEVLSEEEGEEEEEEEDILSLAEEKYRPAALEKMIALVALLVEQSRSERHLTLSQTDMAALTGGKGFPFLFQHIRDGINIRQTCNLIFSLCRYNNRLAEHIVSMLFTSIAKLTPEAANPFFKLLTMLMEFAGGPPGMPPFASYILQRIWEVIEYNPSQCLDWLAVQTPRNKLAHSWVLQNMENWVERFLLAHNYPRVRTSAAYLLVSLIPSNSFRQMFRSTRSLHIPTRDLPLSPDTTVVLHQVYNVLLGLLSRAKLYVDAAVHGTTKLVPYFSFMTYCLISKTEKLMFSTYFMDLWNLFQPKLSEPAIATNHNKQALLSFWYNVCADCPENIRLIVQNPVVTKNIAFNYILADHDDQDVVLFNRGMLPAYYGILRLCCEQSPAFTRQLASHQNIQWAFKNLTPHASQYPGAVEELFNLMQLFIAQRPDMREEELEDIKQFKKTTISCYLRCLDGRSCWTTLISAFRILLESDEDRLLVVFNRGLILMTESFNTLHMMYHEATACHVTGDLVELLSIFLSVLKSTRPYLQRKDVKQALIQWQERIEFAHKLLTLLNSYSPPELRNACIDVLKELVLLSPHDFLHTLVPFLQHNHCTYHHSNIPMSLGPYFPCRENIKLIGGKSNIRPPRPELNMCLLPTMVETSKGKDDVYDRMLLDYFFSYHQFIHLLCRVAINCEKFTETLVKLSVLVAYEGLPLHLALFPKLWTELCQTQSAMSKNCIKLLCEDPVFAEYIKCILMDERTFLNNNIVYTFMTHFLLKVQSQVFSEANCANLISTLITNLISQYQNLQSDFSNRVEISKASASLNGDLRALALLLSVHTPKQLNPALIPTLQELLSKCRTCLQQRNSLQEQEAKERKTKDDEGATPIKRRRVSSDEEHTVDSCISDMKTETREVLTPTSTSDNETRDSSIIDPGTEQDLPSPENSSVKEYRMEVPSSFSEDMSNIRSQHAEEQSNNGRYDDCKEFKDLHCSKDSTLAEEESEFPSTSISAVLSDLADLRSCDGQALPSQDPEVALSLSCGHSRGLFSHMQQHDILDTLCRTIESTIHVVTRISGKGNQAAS

O=C(CCl)N1CCOCCC1c1ccccc1 (stereo not given)
inactive: USP34 0.169 | USP36 0.192 | USP38 0.104 | USP39 0.0858 | USP4 -0.196
